From PubChem BioAssay
Six1-Eya2 inh: qHTS Assay for Inhibitors of the Six1/Eya2 Interaction; Homeobox protein SIX1 (Homo sapiens) + Protein phosphatase EYA2 (Homo sapiens), …; AlphaScreen GST-Six1/His-Eya2 binding, biochemical; hits give low values; activity change, % (no concentration beside the values); actives 0.56% (n = 360,000); AID 651725, 2012; in the data active = activity change below about -65%; inconclusive = mostly about -30% to -63%
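AlphaScreen luminescence read after one hour at 37 °C in darkness. Pin-transferred compounds met GST-Six1 and His-Eya2 protein (5X stock 250 nM/500 nM) plus glutathione donor and Ni-chelate acceptor beads (5X, 50 ug/mL).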
TDP1 inh: qHTS Assay for Inhibitors of Tyrosyl-DNA Phosphodiesterase (TDP1) | Tyrosyl-DNA phosphodiesterase 1 (Homo sapiens), Q9NUW8 | recombinant TDP1, AlphaScreen DNA substrate cleavage | Potency, µM (doses to about 130 µM), usual class: inhibitors | actives 0.28% (n = 350,000) | AID 485290, 2010; also: nearly all actives have a fitted effect of over 40% in size
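Recombinant E. coli-expressed Tdp1 (1 nM) preincubated with compound 15 min at RT, then 5'-biotin/3'-phosphotyrosine-FITC DNA substrate (15 nM) added for 5 min. AlphaScreen beads (10 ug/ml) added, 10 min RT; tyrosine-FITC cleavage read as signal loss.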
DT40 TDP1 no CPT: qHTS for Inhibitors of human tyrosyl-DNA phosphodiesterase 1 (TDP1): qHTS in cells in absence of CPT; actives 15% (n = 420,000); AID 686978, 2013; DT40 Tdp1-/- hTDP1 cells, no CPT, ATP luminescence, 48 h; Potency, µM (highest dose often 46.2 µM), hits mostly inhibitors; also: nearly all actives have a fitted effect of over 55% in size
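DT40 Tdp1-/-;hTDP1 cells, no CPT (DMSO vehicle only), 400 cells/well; compounds pin-transferred; ≥48 hr, 37 °C; CellTiter-Glo 30 min RT dark, luminescence read.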
IL1B secr inh: qHTS for Inhibitors of Inflammasome Signaling: IL-1-beta AlphaLISA Primary Screen | actives 4.7% (n = 360,000) | activity change, % at 57.5 µM | THP-1 LPS/ATP IL-1B secretion, AlphaLISA, 16 h; hits give low values; in the data active = activity change below about -50%; inconclusive = mostly about -30% to -49%
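THP-1 cells pretreated 1 hr with compounds (up to 57.5 uM final), then stimulated with LPS (250 ng/mL final) plus ATP (1.25 mM final); secreted IL-1B measured by AlphaLISA after 16 hr, decreased signal indicating inhibition.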
CtBP-E1A inh: qHTS Assay for Inhibitors of the CtBP/E1A Interaction. CtBP / adenovirus E1A interaction (AlphaScreen). AlphaScreen GST-E1A/His-CtBP binding, 1536-well; hits give low values. activity change, % (concentration not given with the values). actives 0.49% (n = 340,000). AID 651724, 2012; in the data active = activity change below about -65%; inconclusive = mostly about -30% to -63%
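GST-E1A and His-tagged CtBP (125 nM each as 5X stock) were preincubated with pin-transferred compound for 2 h at 37 °C in the dark, then glutathione donor and nickel acceptor beads were added for 1 h before AlphaScreen reading.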
DT40 TDP1 CPT: qHTS for Inhibitors of human tyrosyl-DNA phosphodiesterase 1 (TDP1): qHTS in cells in presence of CPT; chicken DT40 Tdp1-/-;hTDP1 cells + 20 nM CPT, ATP luminescence, 48 h; Potency, µM (titrated, usually from 46.2 µM), usual class: inhibitors; actives 12% (n = 420,000); also: nearly all actives have a fitted effect of over 55% in size
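Chicken DT40 Tdp1-/- cells complemented with human TDP1, 400 cells/well, exposed to compounds plus 20 nM camptothecin for at least 48 h at 37 C; viability read as ATP content by CellTiter-Glo luminescence.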
Large screens that a line does not name were inactive. In the library only some 18% were active in any assay of this set; here they are far more common. Unless noted, calls follow the shape of the dose curve; as a rule, active = well fitted curve in the direction sought with a large enough effect; inconclusive = small, poorly fitted or top-dose-only effect, or another doubt; inactive = no such curve, though single readings can be large; an effect the other way counts as inactive or inconclusive.

Cc1ccc(CCNC(=O)c2ccc(CSCc3ccccc3C)o2)cc1	DT40 TDP1 no CPT 16µM, DT40 TDP1 CPT inconclusive (no result: Six1-Eya2 inh, IL1B secr inh, CtBP-E1A inh)
CCOC(=O)c1nnn2c1nc(N1CCOCC1)c1ccccc12	none
Cc1cc(C)c2nc(/N=C(\N)NC(=O)Nc3ccccc3)nc(C)c2c1	DT40 TDP1 no CPT 18µM, DT40 TDP1 CPT 23µM
COc1ccc(C(=O)N2CCCCC2c2cc(C(=O)NCc3ccc(F)cc3)no2)cc1 (stereo not given)	DT40 TDP1 no CPT inconclusive, DT40 TDP1 CPT 16.4µM (no result: TDP1 inh)
CCN(CC)c1ccc(/C=N/NC(=O)c2ccco2)c(O)c1	Six1-Eya2 inh -65.2, DT40 TDP1 no CPT 2.59µM, CtBP-E1A inh inconclusive, DT40 TDP1 CPT 5.17µM
Cc1ccc(NC(=O)C2CCCN(S(=O)(=O)c3cccc4cccnc34)C2)c(Br)c1 (stereo not given)	DT40 TDP1 no CPT inconclusive, DT40 TDP1 CPT inconclusive (no result: Six1-Eya2 inh, IL1B secr inh, CtBP-E1A inh)
O=c1[nH]c(C2CCN(S(=O)(=O)c3cccc(C(F)(F)F)c3)CC2)nc2c1nnn2Cc1cccc(F)c1	Six1-Eya2 inh inconclusive, DT40 TDP1 no CPT 21µM, IL1B secr inh -68, DT40 TDP1 CPT 18µM (no result: TDP1 inh)
CCN1C(=O)c2cccc3c(S(=O)(=O)Nc4ccccc4)ccc1c23	DT40 TDP1 no CPT inconclusive, DT40 TDP1 CPT inconclusive
COc1ccc(NC(=O)c2cc3c(=O)n(C)c4ccccc4c3s2)cc1Cl	DT40 TDP1 no CPT inconclusive (no result: Six1-Eya2 inh, IL1B secr inh, CtBP-E1A inh)
Cc1ccc(Nc2nnc(SCC(=O)Nc3cccc(S(=O)(=O)N4CCCCC4)c3)s2)cc1	DT40 TDP1 no CPT 18.4µM, DT40 TDP1 CPT inconclusive
CCN1CCCC1CNC(=O)C(=O)NC (stereo not given)	none
COc1ccc(S[C@@H](CCN2CC[C@H](NC(=O)OCc3ccccc3)CCC2=O)c2ccccc2)cc1	Six1-Eya2 inh inconclusive, DT40 TDP1 no CPT 23µM, IL1B secr inh -53, DT40 TDP1 CPT 18µM
CCN(CC)C(=O)C1=C(C)N(CCCOC)C(=O)C(CC(=O)NC(c2ccccc2)c2ccccc2)C1 (stereo not given)	DT40 TDP1 no CPT 7.31µM, DT40 TDP1 CPT 5.8µM (no result: TDP1 inh)
COc1ccc(-c2cc(C(=O)NCCc3ccccc3)c3c(-c4ccc(Cl)cc4)[nH]nc3n2)cc1	DT40 TDP1 no CPT 10µM, DT40 TDP1 CPT 12µM (no result: Six1-Eya2 inh, IL1B secr inh, CtBP-E1A inh)
Cn1c(=N)n(CC(=O)c2ccc(F)cc2)c2ccccc21	DT40 TDP1 no CPT 13µM, DT40 TDP1 CPT 16µM (no result: TDP1 inh)
O=C(c1ccco1)N1CCN(CCCCN2C(=O)c3ccccc3C2=O)CC1	IL1B secr inh -68.7
COC(=O)C1CCN(c2nc3ccccc3nc2C(C#N)C(=O)OCC(C)C)CC1 (stereo not given)	DT40 TDP1 no CPT 11.6µM, DT40 TDP1 CPT 23.1µM
Cc1ccc(Nc2c(-c3ccccn3)nc3cccc(C)n23)cc1	Six1-Eya2 inh -88.1, DT40 TDP1 no CPT 2.06µM, IL1B secr inh inconclusive, CtBP-E1A inh -97.9, DT40 TDP1 CPT 2.59µM
COc1ccccc1N1CCN(c2ccc3c(c2)S(=O)(=O)c2cccc(C(=O)NCc4cccc(F)c4)c2C3=O)CC1	DT40 TDP1 no CPT 1.6µM, DT40 TDP1 CPT inconclusive (no result: TDP1 inh)
COc1ccc(C2=C(N)c3ccccc3C2=O)cc1	DT40 TDP1 no CPT inconclusive, DT40 TDP1 CPT inconclusive
COc1ccc(C)cc1Nc1nc(-c2c[nH]c3ccccc23)cs1	IL1B secr inh inconclusive
Cc1ccc(C(c2sc3nc(C)nn3c2O)N2CCOCC2)cc1 (stereo not given)	none
O=C(Nc1ccc2ccccc2n1)c1ccccc1Cl	DT40 TDP1 no CPT inconclusive, DT40 TDP1 CPT inconclusive (no result: TDP1 inh)
O=C(CSc1nnc(CNC(=O)c2ccccc2)o1)NCc1ccc(F)cc1	DT40 TDP1 CPT inconclusive
